Each structure is given as a SMILES string. Activity calls are given as the source filed them. Calls come from the whole dose curve; as a rule, active = well fitted curve in the direction sought with a large enough effect in the repeat runs; inconclusive = weak or mixed curves; inactive = flat fitted curve, though single readings scatter.
% is set by controls: 0 for no effect and ±100 for the full control effect.

The nature of the experiment: qHTS assay to test for compound auto fluorescence at 535 nm (green) in HEK293 cell free culture (AID 720682). The following applies: cell-free medium, green autofluorescence 485/535 nm, stronger effect = higher value; series mostly up to 91.3 µM. An excerpt:
U.S. Tox21 Program National Center for Advancing Translational Sciences [NCATS] NIH Chemical Genomics Center [NCGC] U.S. Environmental Protection Agency [EPA] National Institutes of Environmental Health Sciences [NIEHS] National Toxicology Program [NTP] U.S. Food and Drug Administration [FDA] Tox21 Assay Overview: Compound auto fluorescence often interferes with screening of the compound library against various biological targets and signaling pathways. Some of these compounds may have fluorophoric properties. Such properties may interfere with the assay outputs resulting in false positives and/or negatives. To decrease such complications and ensure the compound activities are relevant in terms of biological response, the Tox21 10K compound library was screened for auto fluorescence. From the fluorophores used as reporter signals in our screening assays, the auto fluorescence equivalencies of compounds against three fluorophores have been evaluated: Triamterene, Fluorescein and Rose Bengal sodium for blue, green and red fluorescence, respectively. The fluorescence intensities were measured using Excitation/Emission wavelengths at 405/460nm, 485/535nm and 540/590nm for blue, green and red labels, respectively. This assay includes the green fluorescence data.
Tox21 Assay Protocol Summary: 5 uL of culture medium (DMEM containing 10% FBS) per well was dispensed into black wall/clear bottom 1536-well plates using a Multidrop Combi Dispenser (ThermoFisher Scientific, Waltham, MA). After 23 nL compound or DMSO vehicle was transferred into assay plate by a pintool work station (Kalypsys, San Diego, CA), fluorescence intensities in the assay plates were measured by an Envision (PerkinElmer, Shelton, CT) plate reader using three labels for measuring blue, green and red fluorescence at […] 460, 535 and 590nm respectively.
For orientation: Quantitative high-throughput screening tests each substance at several concentrations.
Consider `COC(=O)N[C@H](C(=O)N[C@@H](Cc1ccccc1)[C@@H](O)CN(Cc1ccc(-c2ccccn2)cc1)NC(=O)[C@@H](NC(=O)OC)C(C)(C)C)C(C)(C)C`, for which the molecule was classed as inactive.
Turning to `CCOc1ccc(NC(N)=O)cc1`, the outcome was inactive.
`CCN(CCCc1ccccc1)CCCc1ccccc1`: the activity change is 0.0298% [at 18.6 µM] (inactive).
With `O=C1CCN(c2ccccc2)N1`, the call was inactive.
The same measure, in the same setting: under `O=C(O)c1cccc(Cl)c1Cl` stands “inactive”; under `O=S(=O)(O)C(F)(F)F`, “inactive”.
For `COC(=O)c1ccc2cc(C(=O)OC)ccc2c1`, the activity change was -0.0115% [at 18.6 µM] (inactive).
As to `C=O`, the molecule was called inactive.
In the case of `CC(=O)OC(C)OC(C)=O`, the result was inactive.
On to `Cc1cc(S(=O)(=O)O)c(N)cc1Cl`, for which the outcome was inactive.
Regarding `O=C(O)CN(CCN(CC(=O)O)CC(=O)O)CCN(CC(=O)O)CC(=O)O`, the call was inactive.
The same measure, in the same setting: the entry for `CCCN(CCC)C(=O)C(CCC(=O)O)NC(=O)c1ccccc1` (stereo not given) is “inactive”; for `Cc1ccc([N+](=O)[O-])cc1Cl` it is “inactive”.
Same read-out and setting: under `CCCCNCCCC` stands “inactive”; under `CCCCCCOc1ccc(N)cc1`, “inactive”; under `CN1[C@@H]2CC[C@H]1CC(OC(=O)c1c[nH]c3ccccc13)C2` (stereo not given in full), “inactive”.
Still for that read-out and setting: under `O=c1[nH]cnc2c1ncn2[C@@H]1O[C@H](CO)[C@@H](O)[C@H]1O` stands “inactive”; under `CC(C)=CCCC(C)CCOC=O` (stereo not given), “inactive”.
Consider `CCCCC1CCC(=O)O1` (stereo not given), for which the result was inactive.
On the same count and under the same terms, under `O=C1N(c2ccccc2)c2ccccc2C1(Cc1ccncc1)Cc1ccncc1` stands “inactive”; under `CC1(C)S[C@@H]2[C@H](NC(=O)C(C(=O)O)c3ccccc3)C(=O)N2[C@H]1C(=O)O` (stereo not given in full), “inactive”; under `FC(F)(F)C(F)(F)C(F)(F)C(F)(F)C(F)(F)C(F)(F)C(F)(F)C(F)(F)Br`, “inactive”.
In the case of `OCC(CBr)(CBr)CBr`, the molecule was classed as inactive.
On the same count and under the same terms, under `CC/C=C\CCOC(=O)C(C)C` stands “inactive”.
Still for that read-out and setting: the entry for `Cc1c[nH]c(=S)[nH]c1=O` is “inactive”.
Take `NC/C=C/C(=O)O`: the call was inactive.
Same read-out and setting: under `O=C(O)C(=O)Cc1c[nH]c2ccccc12` stands “inactive”; under `Cc1cc2nc(N)sc2cc1C`, “inactive”.
The same measure, in the same setting: the entry for `CCN(O)CC` is “inactive”.
On the same count and under the same terms, the entry for `CN1CCC[C@@H]1Cc1c[nH]c2ccc(CCS(=O)(=O)c3ccccc3)cc12` is “inactive”; for `CC1=C(CC(=O)O)c2cc(F)ccc2/C1=C\c1ccc(S(C)(=O)=O)cc1` it is “inactive”.
For `CCOC(=O)C1CC(=O)C(=C(O)C2CC2)C(=O)C1` (stereo not given), the outcome was inactive.
With `CC(=O)N(CC(O)CN(C(C)=O)c1c(I)c(C(=O)NCC(O)CO)c(I)c(C(=O)NCC(O)CO)c1I)c1c(I)c(C(=O)NCC(O)CO)c(I)c(C(=O)NCC(O)CO)c1I` (stereo not given), the activity change is -0.0739% [at 18.6 µM] (inactive).
Take `CC(=O)OC1C2(C)CCC(C2)C1(C)C` (stereo not given): the molecule was classed as inactive.
The same measure, in the same setting: under `CCOC(=O)COc1ccc2c(c1)CC(NCC(O)c1cccc(Cl)c1)CC2` (stereo not given) stands “inactive”; under `COC(C)CCO` (stereo not given), “inactive”.
Same read-out and setting: the entry for `CC(C)Nc1nc(N)nc(Cl)n1` is “inactive”; for `C[C@]12CCC(=O)C=C1CC[C@@H]1[C@@H]2CC[C@@]2(C)[C@H]1CC[C@]2(O)C(=O)CO` it is “inactive”.
As for `COc1cc(N)c(Cl)cc1C(=O)NC1CCN(Cc2ccccc2)CC1`, the activity change was -0.0003% [at 18.6 µM] (inactive).
Take `CC(C)CC(=O)OCc1ccccc1`: the molecule was called inactive.

For the origin of these results see PubChem BioAssay (Tox21).
